Assay outcomes: PubChem BioAssay, several laboratories
PLCb3 inh – inhibitors of human phospholipase C beta3. Q01970. Purified PLC-beta3, fluorogenic substrate, fluorescence. inhibition, % at 12.2 µM. hit rate 0.18% among 370,000; in the data active = inhibition above about 11%
PLCg1 inh – inhibitors of human phospholipase C gamma1; P19174; purified PLC-gamma1, fluorogenic substrate, fluorescence; inhibition, % at 12.2 µM; hit rate 0.84% among 370,000; AID 720700; in the data active = inhibition above about 9.5%
ADAM10 inh – ADAM10 inhibition, QFRET primary screen; O14672; recombinant ADAM10, EDANS/DABCYL FRET peptide cleavage, 3 h; inhibition, % at 7 µM; hit rate 0.62% among 370,000; AID 720582;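 active = inhibition above a per-campaign cutoff equal to the mean of compounds falling between control-based bounds plus 3 SD, cut at about 20% in these data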
Rce1 inhib – inhibitors of yeast Ras-converting enzyme. yeast membranes, quenched prenylated peptide cleavage fluorescence. hit rate 0.27% among 290,000. calls only. Q03530;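 active = fall in fluorescence gain of 50% or more versus controls, with final raw signal at or below 3038400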
ADAM17 inh – ADAM17 inhibition, QFRET primary screen; P78536; recombinant ADAM17, EDANS/DABCYL FRET peptide cleavage; inhibition, % at 6.95 µM; hit rate 0.83% among 370,000; AID 720648;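 active = inhibition above the mean of compounds lying between control limits plus 3 SD, set per campaign, cut at about 8.5% in these data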
ADAM10 confirm – human ADAM10 inhibition, confirmation. shares compounds with ADAM10 inh. ADAM10 QFRET peptide cleavage, EDANS fluorescence. inhibition, % at 6.95 µM. hit rate 1% among 2,100. AID 743208;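 active = inhibition above about 20% chosen separately for each screening run, limit read from the data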
ADAM17 counter – ADAM17 inhibition, counter-screen for ADAM10 exosite hits; shares compounds with ADAM10 inh; hit rate 0.5% among 2,100; ADAM17 QFRET peptide cleavage, EDANS fluorescence; AID 743214; inhibition, % at 6.95 µM;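 active = mean triplicate inhibition above the solvent-only control wells' mean plus 3 SD, cut at about 12% in these data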
Numbers stand for hits; . = inactive; / = not tested or not shown; + = active, no number; ! = not active in a repeat. Most compounds without a hit are left out; they make up all but 2.1% or so of the library.

SMILES	PLCb3 inh	PLCg1 inh	ADAM10 inh	Rce1 inhib	ADAM17 inh	others
CCOC(=O)N1CCN(C(=O)CNS(=O)(=O)c2c(C)cc(C)cc2C)CC1	.	.	.	.	.
CSCCC(NC(=O)c1ccccc1Cl)C(=O)N1CCC1 (configuration not stated)	.	.	.	.	.
O=C(N/N=C/c1cn(-c2cccs2)nc1-c1ccccc1)c1ccccc1Cl	.	.	20.5	.	.	ADAM10 confirm=.;ADAM17 counter=.
COc1ccc(NC(=O)NNC(=O)C(C)Oc2ccc3ccccc3c2)cc1 (configuration not stated)	.	.	.	.	.
COc1cc(/C=C2\SC(=S)N(CCC(=O)Nc3cccc(O)c3)C2=O)cc(OC)c1OC	.	.	21	.	.	ADAM10 confirm=.;ADAM17 counter=.
C=CCNS(=O)(=O)NC(=O)C1=C(N2CCCC2)COC1=O	.	.	.	/	.
COc1cccc(CNC(=O)c2ccc(CS(=O)Cc3ccccc3Cl)o2)c1 (configuration not stated)	.	.	.	/	.
CCCCCCCCN1C(=O)[C@@H](CC(=O)NCc2ccc(OC)c(OC)c2)C[C@@]2(C(=O)OC)C1=C[C@H](C(C)C)O[C@@H]2C1CC1	.	.	22	/	.	ADAM10 confirm=.;ADAM17 counter=.
COc1ccccc1OC(C)C(=O)Nc1nc(-c2ccc(S(=O)(=O)N3CCOCC3)cc2)cs1 (configuration not stated)	.	.	21	.	.	ADAM10 confirm=.;ADAM17 counter=.
COc1ccc(-c2noc(CNC(=O)c3ccc4c(c3)OCO4)n2)cc1	.	.	.	.	.
O=C(OCC#CCSc1nnc(-c2cccc(F)c2)o1)c1ccc(F)cc1	.	.	.	/	.
COc1ccc(C2(c3ccc(OC)cc3)NC(=O)N(CC(=O)Nc3ccccc3C(F)(F)F)C2=O)cc1	.	.	21	.	.	ADAM10 confirm=.;ADAM17 counter=.
C[C@@H]1CN([C@@H](C)CO)C(=O)CCCn2nncc2CO[C@H]1CN(C)S(=O)(=O)c1ccccc1F	.	.	.	/	.
CN(C(=O)c1cccc(NC(=O)Cc2cccc(NC(=O)C3CCN(C(=O)c4ccccc4)CC3)c2)c1)C1CC1	.	.	.	/	.
COc1ccc(-c2nnc(SC(C(=O)c3c[nH]c4ccccc34)c3ccccc3)n2N)cc1OC (configuration not stated)	.	.	22	.	.	ADAM10 confirm=.;ADAM17 counter=.
Nc1nc(-c2ccc(Cl)cc2)c(S(=O)(=O)c2ccccc2)s1	.	.	20	.	.	ADAM10 confirm=.;ADAM17 counter=.
NNc1nc(-c2ccccc2)nc(-c2ccccc2)c1Br	.	.	21.2	.	.	ADAM10 confirm=.;ADAM17 counter=.
CCOC(=O)Nc1ccc2c(c1)N(C(=O)OCCN(C)C)c1ccccc1CC2	.	.	51.0!	.	.	ADAM10 confirm=.;ADAM17 counter=.
Nc1ccccc1-n1c(=O)n(Cc2ccccc2F)c(=O)c2[nH]cnc21	.	.	.	.	.
CCC(CO)Oc1cc(NCc2ccc(Cl)cc2Cl)c2ncn(C(C)C)c2c1 (configuration not stated)	.	.	22	/	.	ADAM10 confirm=.;ADAM17 counter=.
CCOc1cccc(NC(=O)C2CC(=O)N(C)C(=Nc3cccc(F)c3)S2)c1 (configuration not stated)	.	.	20.8	.	.	ADAM10 confirm=.;ADAM17 counter=.
Cc1cc(Nc2ccc(Cl)cc2)n(-c2ccccc2)n1	.	.	.	.	.
CCCCCCCCCCCCCCCC(=O)OC(CC(=O)O)C[N+](C)(C)C (configuration not stated)	.	.	.	/	.
Cc1ccccc1Cn1ccc(NC(=O)c2cnn3c2NC(c2ccccc2)CC3C(F)(F)F)n1 (configuration not stated)	.	.	21	.	.	ADAM10 confirm=.;ADAM17 counter=.
O=S(=O)(NC1CCCCC1NS(=O)(=O)c1ccc(F)cc1)c1ccc(F)cc1 (configuration not stated)	.	.	19.9	.	.	ADAM10 confirm=.;ADAM17 counter=.
SMILES	PLCb3 inh	PLCg1 inh	ADAM10 inh	Rce1 inhib	ADAM17 inh	others
CC(C)(C)S(=O)N1Cc2cc(C(=O)O)nc(-c3cccc(-c4cc5ccccc5o4)c3)c2[C@H]1CCO (some centres not stated)	.	.	.	/	.
COc1ccc2c(c1)[nH]c1c(N3CCN(Cc4ccc5c(c4)OCO5)CC3)ncnc12	.	.	.	.	.
CN(C)C(=O)c1cc(Cl)ccc1Sc1cc(Cl)ccc1Cl	.	.	.	.	.
Nn1c(SCC(=O)Nc2cc(S(=O)(=O)N3CCOCC3)ccc2Cl)nnc1-c1cccnc1	.	.	.	.	.
O=C(C1=C[C@H](c2csc3ccccc23)C[C@H](OCc2ccc(CO)cc2)O1)N1CCOCC1	.	.	89	.	.	ADAM10 confirm=.;ADAM17 counter=.
COc1ccccc1C1=NC(c2ccc(C)cc2)N=C1C (configuration not stated)	.	.	95	.	.	ADAM10 confirm=.;ADAM17 counter=.
